Experimental data reported in PubChem BioAssay (NCATS).
Results filed as inconclusive are left out. The source made the active and inactive calls. Unless noted, calls come from the whole dose curve; as a rule, active = well fitted curve in the direction sought with a large enough effect; inconclusive = small, poorly fitted or top-dose-only effect, or another doubt; inactive = no such curve, though single readings can be large; an effect the other way counts as inactive or inconclusive.

Key:
[1] = system: Zika virus NS2B-NS3 protease; experiment: Primary screen GU AMC qHTS for Zika virus inhibitors (AID 1347154); note: nearly all actives have a fitted effect of over 70% in size
Procedure, shortened: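 Unlinked Zika NS2B hydrophilic domain/NS3 protease domain noncovalent complex (25 nM final) in 10 mM Tris-HCl pH 8.0, 0.01% Tween 20, with AMC peptide substrate. Fluorescence (ex 340, em 450 nm) change over 15 min, room temperature; percent inhibition fitted to 4-parameter Hill equation.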

[2] = target: Calcium and integrin-binding protein 1 (Homo sapiens) (UniProt Q99828); experiment: Primary qHTS for Identification of Calcium Integrin Binding Protein 1 (CIB1) Competitor (AID 1508620)
Procedure, shortened: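 Fluorescence polarization competition: CIB1-GST (1 uM final) preincubated with compound 15 min at room temperature, then FITC-labeled alphaIIb peptide (100 nM final) added for another 15 min. Polarization read at Ex 480/Em 540.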

[3] = target: Cytochrome P450 3A4 (Homo sapiens) (UniProt P08684); experiment: Cytochrome P450 family 3 subfamily A member 4 (CYP3A4) small molecule antagonists: luciferase qHTS assay (AID 1645841; active = well fitted curve in the direction sought with a large enough effect in the repeat runs; an effect the other way counts as inactive or inconclusive; note: nearly all actives have a fitted effect of over 45% in size)
Procedure, shortened: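 P450-Glo CYP3A4 enzyme with proluciferin substrate was preincubated with DMSO-dissolved compounds for 10 min at room temperature. NADPH regeneration solution started a 1 h reaction. Detection reagent stopped it, and luminescence was read after 20 min.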

[4] = Primary qHTS for inhibitors of nuclear receptor binding SET domain protein 2 (NSD2) in an isogenic RCH-ACV NSD2 p.E1099K mutant (9B) (AID 1645876); note: nearly all actives have a fitted effect of over 70% in size
[5] = Primary qHTS for inhibitors of nuclear receptor binding SET domain protein 2 (NSD2) in an RCH-ACV wild type WT cells (2C) (AID 1645877); note: nearly all actives have a fitted effect of over 70% in size
[6] = target: Glutathione peroxidase 1 (Homo sapiens) (UniProt P07203); experiment: Primary qHTS Assay for Inhibitors of Recombinant Selenoprotein Glutathione Peroxidase 1 (GPX1) (AID 1845191); note: nearly all actives have a fitted effect of over 65% in size
Procedure, shortened: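 Recombinant GPX1 (10 nM final) was preincubated with compound for 30 min at room temperature, then reacted with 1 mM GSH, 0.5 mM CHP, 0.5 mM NADPH and 100 nM glutathione reductase; NADPH fluorescence (340/450 nm) was read at 0 and 15 min.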

[7] = target: Phospholipid hydroperoxide glutathione peroxidase GPX4 (Homo sapiens) (UniProt P36969); experiment: Primary qHTS Assay for Inhibitors of Recombinant Selenoprotein Glutathione Peroxidase 4 (GPX4) (AID 1845192); conditions: outcome: dose series up to 50 µM unless noted; note: nearly all actives have a fitted effect of over 65% in size
Procedure, shortened: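 GR-coupled readout: 100 nM GR, 1 mM GSH, 0.5 mM NADPH; NADPH fluorescence (ex 340/em 450 nm) read at t=0 and after 15 min RT. GPX4 200 nM, preincubated 30 min with compound; substrate 0.5 mM CHP.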

Measured: Potency

Sequence of Phospholipid hydroperoxide glutathione peroxidase GPX4 (Homo sapiens) (P36969 whole entry, looked up): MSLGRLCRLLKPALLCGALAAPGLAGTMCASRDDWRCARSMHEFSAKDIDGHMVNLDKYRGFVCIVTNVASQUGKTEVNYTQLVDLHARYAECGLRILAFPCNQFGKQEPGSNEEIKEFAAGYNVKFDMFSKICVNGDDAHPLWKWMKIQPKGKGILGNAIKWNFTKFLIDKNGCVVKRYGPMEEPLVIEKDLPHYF
Sequence of Glutathione peroxidase 1 (Homo sapiens) (P07203 whole entry, looked up): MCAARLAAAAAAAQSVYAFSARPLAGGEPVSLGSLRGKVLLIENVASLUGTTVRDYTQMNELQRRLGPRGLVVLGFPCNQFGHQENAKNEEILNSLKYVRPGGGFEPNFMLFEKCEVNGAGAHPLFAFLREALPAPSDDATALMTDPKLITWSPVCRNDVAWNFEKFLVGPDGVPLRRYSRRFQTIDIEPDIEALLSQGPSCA
Sequence of Cytochrome P450 3A4 (Homo sapiens) (P08684 whole entry, looked up): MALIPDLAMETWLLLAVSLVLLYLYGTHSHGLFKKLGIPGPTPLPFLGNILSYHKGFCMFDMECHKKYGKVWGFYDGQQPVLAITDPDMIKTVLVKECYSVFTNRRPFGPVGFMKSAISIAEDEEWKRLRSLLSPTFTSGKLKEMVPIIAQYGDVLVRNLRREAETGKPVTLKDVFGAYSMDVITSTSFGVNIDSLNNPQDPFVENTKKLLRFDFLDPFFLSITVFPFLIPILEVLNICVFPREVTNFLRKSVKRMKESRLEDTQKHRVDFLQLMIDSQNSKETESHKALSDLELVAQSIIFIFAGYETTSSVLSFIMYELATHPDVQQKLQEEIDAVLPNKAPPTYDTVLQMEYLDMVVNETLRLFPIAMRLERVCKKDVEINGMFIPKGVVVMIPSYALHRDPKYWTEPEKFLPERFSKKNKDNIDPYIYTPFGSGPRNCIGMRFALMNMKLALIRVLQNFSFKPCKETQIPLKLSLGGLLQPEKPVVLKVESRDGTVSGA
Sequence of Calcium and integrin-binding protein 1 (Homo sapiens) (Q99828 whole entry, looked up): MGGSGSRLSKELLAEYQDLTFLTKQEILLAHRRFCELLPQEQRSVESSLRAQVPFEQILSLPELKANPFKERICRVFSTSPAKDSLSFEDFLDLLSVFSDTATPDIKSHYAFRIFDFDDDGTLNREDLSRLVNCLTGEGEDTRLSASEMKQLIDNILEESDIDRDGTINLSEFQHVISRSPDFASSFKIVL

CCCCN=C(N)NC(=N)N
inactive: [1] | [2] | [3] | [4] | [5] | [6] | [7] inactive [setting not given]
